Screens (PubChem BioAssay)
Sampled rows, rich in hits. Any-hit rate of the full collection: about 2.6%.
CRFBP-R2 block: blocks CRF-induced signaling of the CRF-BP/CRF-R2 complex | HEK293 CRF-R2/CRF-BP, CRF-induced calcium fluorescence | inhibition, % at 11.8 µM | 350,000 compounds, 0.59% hits | AID 588475;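 active means inhibition of the ligand-induced calcium signal above about 50% at the single tested concentration, limit read from the data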
IDE cell inh: inhibitors of human insulin-degrading enzyme in cells; inhibition, % at 5.59 µM; P14735; HEK cells, FAbetaB cleavage, fluorescence polarization; AID 434962; 320,000 compounds, 0.41% hits;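 active means percent inhibition above the average of all tested compounds plus 3 SD, set per screening campaign, cut at about 16% in these data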;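 further: IDE supplied by intact live HEK cells; FP after avidin binding of uncleaved biotin substrate so inhibition keeps polarization high; 0% = DMSO wells and 100% = 60 µM reference IDE inhibitor Ii1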
Target sequence (P14735 whole entry, looked up): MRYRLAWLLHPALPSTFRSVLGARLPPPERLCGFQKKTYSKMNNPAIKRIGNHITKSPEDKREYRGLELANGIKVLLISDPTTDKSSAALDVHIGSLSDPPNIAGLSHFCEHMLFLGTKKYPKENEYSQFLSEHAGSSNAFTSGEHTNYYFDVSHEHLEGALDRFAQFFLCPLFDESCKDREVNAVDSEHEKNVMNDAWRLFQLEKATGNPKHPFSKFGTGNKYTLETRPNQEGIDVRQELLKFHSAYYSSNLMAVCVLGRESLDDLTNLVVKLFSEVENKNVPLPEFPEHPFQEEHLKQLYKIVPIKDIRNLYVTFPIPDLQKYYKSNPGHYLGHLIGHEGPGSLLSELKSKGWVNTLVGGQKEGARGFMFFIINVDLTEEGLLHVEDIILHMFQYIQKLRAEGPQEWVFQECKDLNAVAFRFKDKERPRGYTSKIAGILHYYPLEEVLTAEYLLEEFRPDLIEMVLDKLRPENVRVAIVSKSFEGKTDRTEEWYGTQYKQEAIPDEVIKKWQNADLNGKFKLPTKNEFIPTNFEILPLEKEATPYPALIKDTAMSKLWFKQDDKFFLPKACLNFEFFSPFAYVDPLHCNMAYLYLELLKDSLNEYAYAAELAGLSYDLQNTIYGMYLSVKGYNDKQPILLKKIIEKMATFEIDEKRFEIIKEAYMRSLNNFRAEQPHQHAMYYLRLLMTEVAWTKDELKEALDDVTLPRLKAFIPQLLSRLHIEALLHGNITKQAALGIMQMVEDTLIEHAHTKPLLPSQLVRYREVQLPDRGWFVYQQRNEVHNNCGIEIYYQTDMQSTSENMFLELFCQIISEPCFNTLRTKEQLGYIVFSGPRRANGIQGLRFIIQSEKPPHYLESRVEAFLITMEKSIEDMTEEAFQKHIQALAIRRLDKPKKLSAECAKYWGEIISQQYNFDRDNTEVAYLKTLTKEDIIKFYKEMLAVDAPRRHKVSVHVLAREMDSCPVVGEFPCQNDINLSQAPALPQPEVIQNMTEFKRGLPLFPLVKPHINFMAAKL
Myeloid diff MLP: myeloid differentiation induction | ER-HoxA9 myeloid progenitors, lysozyme-GFP differentiation, flow cytometry | calls only at 10 µM | 360,000 compounds, 1% hits | AID 624256;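 active means normalized GFP-positive differentiation at or above the plate's own cutoff, the solvent-only control mean plus 3 SD; inconclusive means no clear call, values can overlap the other calls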;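 further: cells exposed to compound for four days before flow analysis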
IDE cell activ: IDE (human) activation, cell-based. HEK cells, FAbeta-B cleavage, fluorescence polarization; 0% vehicle, 100% cell-free pure enzyme wells. activation, % at 5.96 µM. 340,000 compounds, 0.073% hits. AID 493087;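 active means activation above the mean of all tested compounds plus 3 SD, set per screening campaign, cut at about 17% in these data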
CRFR2-BP ag: CRF-BP/CRF-R2 complex agonism; HEK293 CRF-R2/CRF-BP, calcium dye fluorescence (FLIPR); percent of saturating CRF peptide response; activation, % at 13.2 µM; 350,000 compounds, 0.46% hits;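 active means activation of at least 50%, plus an integration ratio under a set limit after plate pattern correction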;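 further: plate controls were neutral control wells without compound for no effect and CRF at EC100 for full effect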
TPT1 inh: inhibitors of Candida albicans tRNA 2'-phosphotransferase TPT1. recombinant caTPT1, FP RNA substrate dephosphorylation. inhibition, % at 5 µM. 300,000 compounds, 0.81% hits;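 active means inhibition above the mean of all tested compounds plus 3 SD, set per screening campaign, cut at about 24% in these data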;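 further: plate controls were DMSO alone for no effect and ferristatin control at 100 nM for full effect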
caTPT1 confirm: TPT1 (C. albicans) inhibition, confirmation; 2,400 compounds, 74% hits; inhibition, % at 5 µM; AID 2149; recombinant caTPT1, fluorescence polarization, RNase T1 coupled; shares compounds with TPT1 inh;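 active means inhibition above the primary screen limit, the mean inhibition of all tested compounds plus 3 SD, cut at about 25% in these data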
RNase T1 inh: RNase T1 inhibition in TPT1 counter-screen. shares compounds with TPT1 inh. RNase T1 cleavage, fluorescence polarization, 1536-well. 2,400 compounds, 83% hits. inhibition, % at 5 µM. AID 2153;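 active means inhibition above the solvent-only control well mean plus 3 SD, limit set per screening run, cut at about 23% in these data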;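 further: plate controls were DMSO wells with enzyme for no effect and wells without RNase T1 for full effect; inhibitors block cleavage so intact labeled substrate keeps polarization high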
IDE cell inh cf: confirmation of human insulin-degrading enzyme inhibitors in cells | shares compounds with IDE cell inh | HEK cells, FAbetaB cleavage, fluorescence polarization | inhibition, % at 5.59 µM | 1,200 compounds, 51% hits | AID 435028;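 active means mean inhibition across triplicate wells above the cutoff set by the earlier primary insulin-degrading enzyme screen, cut at about 16% in these data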;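 further: 0% = DMSO wells and 100% = 60 µM reference IDE inhibitor Ii1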
HEK293 tox: counter-screen for IDE inhibitors: cytotoxicity in HEK cells. shares compounds with IDE cell inh. HEK293 cytotoxicity, ATP luminescence. inhibition, % at 5.59 µM. 1,200 compounds, 28% hits. AID 449730; in the data active means inhibition above about 22%;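 further: 0% = vehicle wells and 100% = reference cytotoxic drug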
Starred values were filed as active, the others as inactive; i = inactive; ? = inconclusive; . = no result shown; + = active, no number.

SMILES | CRFBP-R2 block | IDE cell inh | Myeloid diff MLP | IDE cell activ | CRFR2-BP ag | TPT1 inh | caTPT1 confirm | RNase T1 inh | IDE cell inh cf | HEK293 tox
CCN1C(=O)/C(=C/C=C2/CCCN2C)OC1=S | -15 | 19* | i | -30 | 47 | 78* | 106* | 116* | 26* | 10
COc1ccccc1/C=C1\SC(=S)N(C(C(=O)O)c2ccccc2)C1=O (stereo not given) | 6 | 0 | i | 5 | -1 | 4 | . | . | . | .
O=C(O)c1ccc(N/N=C/c2cc3ccccc3nc2Cl)cc1 | -5 | 4 | i | 4 | 2 | 20 | . | . | . | .
N=c1ccn(CC(=O)c2ccc(-c3ccccc3)cc2)cc1 | 5 | 43* | . | -27 | 0 | 0 | . | . | 11 | 88*
Nc1nnnn1/N=C/c1cc(Cl)cc(Cl)c1O | -108 | 19* | i | -36 | 138* | -32 | . | . | 43* | 8
COc1c(C)cc(C(O)c2ncc(-c3ccc4ccccc4c3)[nH]2)cc1C (stereo not given) | . | . | i | . | . | . | . | . | . | .
N#C/C(=C\c1ccc(O)cc1)c1nc2ccccc2o1 | 3 | 43* | i | -124 | 23 | 102* | 114* | 116* | 119* | 14
CC(C)(C#N)NC(=O)C1CCCN1S(=O)(=O)c1ccc2ccccc2c1 (stereo not given) | -16 | -5 | i | -4 | -1 | 2 | . | . | . | .
O=C1/C(=C/c2ccc(N3CCCC3)cc2)NC(=S)N1C1CC1 | -192 | 90* | i | -89 | 176* | 162* | 169* | 153* | 120* | 27*
COc1ccc(CNC(=O)CN(C(=O)c2snc(C(N)=O)c2N)c2ccc(OC)c(OC)c2)cc1 | -8 | 5 | i | -2 | -2 | -2 | . | . | . | .
COc1cc(/C=C2/SC(=S)N(c3c(C)n(C)n(-c4ccccc4)c3=O)C2=O)ccc1O | -37 | 18* | i | -34 | 11 | 29* | 29* | 42* | 46* | 11
Cc1ccccc1CN1[C@@H]2c3ccccc3C[C@@H]2OCCS1(=O)=O | -2 | 3 | i | 0 | -3 | 1 | . | . | . | .
CCCCOCCCNC(=O)C[C@@H]1C[C@@]2(C(=O)OCC)CCC=C2N(Cc2cccc3ccccc23)C1=O | . | . | i | . | . | . | . | . | . | .
O=C(NCCNC(=O)c1ccco1)c1ccc(F)cc1 | -1 | 0 | i | -4 | -2 | -3 | . | . | . | .
N#C/C(=C\c1ccc(N2CCCCC2)o1)C(N)=O | -25 | 32* | i | -50 | 36 | + | 171* | 164* | 50* | 10
Cn1c(SCC(=O)OC2CCCCC2)nnc1-c1ccco1 | -1 | 19* | i | -7 | 2 | 1 | . | . | 5 | 13
CC(=O)Oc1ccc(C(=O)Nc2ccccc2C(=O)N2CCCCC2)cc1 | -4 | 3 | i | -2 | 0 | 1 | . | . | . | .
C=CCN1C(=O)/C(=C/c2ccc(O)cc2)S/C1=N/c1nccs1 | -73 | 119* | i | -111 | 65* | 73* | 93* | 92* | 94* | 20
Cc1ccc2nc(/C(C#N)=C/c3ccc(O)c(O)c3)[nH]c2c1 | -75 | 84* | + | -62 | 39 | 56* | 77* | 84* | 111* | 15
Cc1cc(C(=O)NNS(=O)(=O)c2ccc(C(C)(C)C)cc2)nn1C(C)(C)C | -17 | 7 | i | 0 | -1 | -2 | . | . | . | .
Cc1ccc(NC2c3ccccc3C(=O)N2CCN2CCOCC2)cc1 (stereo not given) | -1 | -1 | i | 0 | 1 | -2 | . | . | . | .
COc1ccc(Br)cc1/C=N/NC(=O)CNC(=O)C1COc2ccccc2O1 (stereo not given) | -18 | 30* | i | -22 | 0 | -4 | . | . | 23* | 2
COc1ccc(-[n+]2c(C)cc(/C=C3\Sc4ccccc4N3C)cc2C)cc1 | . | 72* | . | -65 | . | 91* | 123* | 128* | 105* | 111*
Nc1c(C(=O)Nc2ccccc2)sc2nc(-c3ccco3)ccc12 | -5 | 4 | i | -9 | 0 | 18 | . | . | . | .
CCN(CC)C(=O)COc1c(-c2ccco2)oc2ccccc2c1=O | -1 | -2 | i | 2 | -2 | 4 | . | . | . | .
SMILES | CRFBP-R2 block | IDE cell inh | Myeloid diff MLP | IDE cell activ | CRFR2-BP ag | TPT1 inh | caTPT1 confirm | RNase T1 inh | IDE cell inh cf | HEK293 tox
O=c1cnnc(Nc2ccc(F)cc2)[nH]1 | -11 | -1 | i | -4 | 1 | 2 | . | . | . | .
COc1ccc(C(=O)/C=C/c2ccc(N(C)C)cc2)c(OC)c1 | -56 | 82* | + | -34 | 103* | 101* | 103* | 102* | 26* | 47*
CCCCNC(=O)c1nc(-c2ccccc2)oc1-c1ccc(Cl)cc1 | . | . | i | . | . | . | . | . | . | .
CCc1nnc(/N=C/c2c(O)n(-c3ccc(Cl)cn3)c(=O)c3ccccc23)s1 | 11 | 17* | i | 5 | 2 | -4 | . | . | 7 | 10
O=C(C1=C(O)C(=O)N(CCN2CCOCC2)C1c1cccs1)c1cc2ccccc2o1 (stereo not given) | 3 | -1 | i | 0 | 0 | 55* | 7 | 14 | . | .
N=C1/C(=C\c2coc3ccccc3c2=O)C(=O)N=C2SC(c3ccncc3)=NN12 | -118 | 42* | i | -35 | 159* | 79* | 71* | 84* | 20* | 6
CC(=O)c1ccc(NC(=O)Cn2c3ccccc3c3nc(=O)cc(C)n32)cc1 | 0 | 2 | i | 5 | 0 | 0 | . | . | . | .
CCN1C(=O)/C(=C/C=C2/Sc3ccccc3N2CCO)SC1=S | -17 | 20* | i | -17 | 15 | 40* | 33* | 45* | 19* | 20
N#C/C(=C\c1ccc(N2CCCCC2)o1)C(=O)Nc1cccc(Br)c1 | -265 | 140* | + | -103 | 312* | 168* | 191* | 172* | 79* | 42*
CC(C)CC[n+]1ccccc1/C=C/c1ccc(N(C)C)cc1 | -73 | 37* | ? | -12 | 51* | 44* | 49* | 58* | 69* | 101*
